The list is not random: actives were taken first. Their share in the collection is about 7.6%.
Giardia killer: Small Molecules that selectively kill Giardia lamblia: qHTS; Giardia lamblia trophozoite viability; activity change, % at 7.66 µM, hits read low; hit rate 0.15% among 340,000; AID 540267, 2011; in the data active = activity change below about -80%; inconclusive = between about -30% and that limit;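 also: parasites exposed to compound for two days anaerobically before the ATP read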
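Giardia trophozoites, 100 cells per well, were exposed to compounds for 48 hrs at 37 deg C under anaerobic conditions; viability was then read as ATP content by bioluminescence after 15-30 min at room temperature.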
RORg inh: qHTS for inhibitors of ROR gamma transcriptional activity | Nuclear receptor ROR-gamma (Mus musculus), P51450 | Potency, µM (titrated, usually from 53.6 µM), hits mostly inhibitors | hit rate 5.4% among 310,000 | AID 2551, 2010 | Drosophila S2 Gal4-RORgamma UAS-luciferase reporter, 20 h; also: nearly all actives have a fitted effect of over 60% in size
Target sequence (P51450 whole entry, looked up, the tested form may be a part): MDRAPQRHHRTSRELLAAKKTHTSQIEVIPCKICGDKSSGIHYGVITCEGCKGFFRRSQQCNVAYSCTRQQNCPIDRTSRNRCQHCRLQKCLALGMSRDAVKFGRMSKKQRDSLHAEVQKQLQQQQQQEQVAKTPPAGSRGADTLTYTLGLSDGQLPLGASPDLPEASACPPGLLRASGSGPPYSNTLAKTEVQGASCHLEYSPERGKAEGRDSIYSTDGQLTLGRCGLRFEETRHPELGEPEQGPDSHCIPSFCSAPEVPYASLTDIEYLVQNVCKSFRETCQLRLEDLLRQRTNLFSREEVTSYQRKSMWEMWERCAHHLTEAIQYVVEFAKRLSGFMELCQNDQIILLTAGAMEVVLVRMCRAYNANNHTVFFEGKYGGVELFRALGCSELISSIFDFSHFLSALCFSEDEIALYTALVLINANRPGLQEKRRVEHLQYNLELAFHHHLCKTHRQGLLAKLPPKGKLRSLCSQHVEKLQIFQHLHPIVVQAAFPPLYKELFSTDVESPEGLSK
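In this cell-based reporter format, copper sulfate (700 uM final) drives Gal4–ROR gamma fusion expression from a metallothionein promoter in Drosophila Schneider cells; compounds preincubated 1 hr, reporter read after 20 hr at ambient temperature.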
ELG1 repair inh: qHTS screen for small molecules that inhibit ELG1-dependent DNA repair in human embryonic kidney (HEK293T) cells expressing luciferase-tagged ELG1; Potency, µM (titrated, usually from 46.1 µM), actives largely listed as inhibitors; HEK293T ELG1-luciferase reporter, luminescence, 16 h; DNA damage induced by 5-fluorouridine; hit rate 2.3% among 330,000; also: nearly all actives have a fitted effect of over 55% in size
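Overnight (16 hr) co-exposure of 2,000 cells/well to 5-fluorouridine and compound at 37 °C preceded detection. Luciferase was quantified via ONE-Glo luminescence; loss of signal denotes inhibition.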
BRCA1 expr up: qHTS Assay to Identify Small Molecule Activators of BRCA1 Expression. MCF7-BRCA1-FFLuc reporter, luminescence, 48 h; response scale: scaled: vehicle 0%, 10 µM genistein 100%. Potency, µM (doses to about 46.1 µM), usual class: activators. hit rate 1.1% among 380,000; also: nearly all actives have a fitted effect of over 80% in size
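Activators of BRCA1 expression were detected as increased firefly luciferase luminescence in engineered MCF7 cells after 48 h compound incubation. Signals were scaled to genistein 10 microM as full activation.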
Gal4-VP16 FLuc: VP16 counterscreen qHTS for inhibitors of ROR gamma transcriptional activity; Potency, µM (top dose mostly 53.6 µM), usual class: inhibitors; Drosophila S2 Gal4-VP16 UAS-luciferase, luminescence, 20 h; hit rate 3.5% among 310,000;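 also: Gal4-VP16 expression switched on by copper sulfate through the metallothionein promoter; nearly all actives have a fitted effect of over 50% in size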
p53 reactivation: qHTS assay for re-activators of p53 using a Luc reporter; hit rate 0.063% among 320,000; H1299 p53-A138V BP100-luciferase reporter, luminescence, 24 h; Potency, µM (titrated, usually from 92.2 µM), hits mostly activators; also: nearly all actives have a fitted effect of over 45% in size
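p53-null H1299 cells stably carrying temperature-sensitive p53-A138V and a BP100-luciferase reporter were pinned with compounds (4-point, 1:5 series) and held 24 hrs at 37 deg C. Luminescence was read 10 min after detection reagent.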
A number is an active result; i = inactive; ? = inconclusive; nt = not tested or not shown; [ ] = another dose, or the depositor's remark. Unless noted, calls follow the shape of the dose curve; as a rule, active = well fitted curve in the direction sought with a large enough effect; inconclusive = small, poorly fitted or top-dose-only effect, or another doubt; inactive = no such curve, though single readings can be large; an effect the other way counts as inactive or inconclusive.

SMILES	Giardia killer	RORg inh	ELG1 repair inh	BRCA1 expr up	Gal4-VP16 FLuc	p53 reactivation
COc1cccc(NC(=S)NN2C(C)CCCC2C)c1 (centres undefined)	i	2.24µM	i	i	5.62µM	i
O=C(NC1=NCCS1)C1CCN(S(=O)(=O)c2ccc(Cl)cc2)CC1	i	nt	?	i	nt	i
c1ccc(OCCN2CCOCC2)cc1	i	i	i	i	i	nt
O=C(COc1cccc2ccccc12)N1CCN(c2ccccc2)CC1	i	?	8.2µM	i	i	i
CCN(CC(=O)Nc1ccc(Br)c(C)c1)CC(=O)NC(C)C	i	i	i	i	i	i
COc1ccc(-c2cn3cc(C(F)(F)F)cc(Cl)c3n2)cc1	i	i	?	i	i	?
COc1ccc(-c2nc(CS(=O)CC(=O)NC(C)CCc3ccccc3)c(C)o2)cc1OC (centres undefined)	i	i	18.3µM	i	i	i
COc1ccc(NC(=S)NC(=O)/C=C/c2cccs2)cc1	i	3.5µM	i	i	?	i
CC(C)(C)S(=O)(=O)c1cnc(N2CCCCC2)nc1N	i	i	i	i	i	i
CCN1C(=O)CS/C1=N\S(=O)(=O)c1ccc(Cl)cc1	i	i	i	i	i	i
Cc1cc(C(F)(F)F)nn1Cc1n[nH]c(=S)n1Cc1ccccc1	i	?	i	i[1.84 µM]	6.3µM	i
C/C(=N\NC(=O)c1ccco1)c1ccc(C(=O)O)s1	i	i	i	i	i	i
Cc1cccc(NC(=S)NCc2ccco2)n1	i	1.3µM	i	i	4.5µM	i
Cc1cccc(NC(=O)CSc2nc3nc4c(cc3c(=O)n2-c2ccccc2)CCCC4)c1	i	i	15µM	i	i	i
COc1ccc(-c2ccc(-c3nnn(CC(=O)N4CCOCC4)n3)cc2)cc1	i	?	?	1.4µM	i	nt
CCc1c(C#N)sc(C(N)=O)c1CC	i	i	10µM	i	i	i
O=C1N[C@@H](Cc2ccccc2)COC(=O)[C@H](Cc2ccc(F)cc2)C/C=C\C[C@@H]1CC(=O)N(CCO)Cc1ccccc1	i	nt	20.6µM	i	nt	i
CCc1ccc(/C=N/NC(=O)c2c[nH]c3ccccc23)s1	i	11µM	?	?	i	i
O=C(NCCC1=CCCCC1)c1ccc(F)cc1	i	?	?	i	11µM	?
O=C(NCc1ccccc1)c1ccccc1-c1nc2ccccc2[nH]1	i	i	i	i	i	i
O=C(N/N=C/c1cc(Br)c(Br)o1)c1cc2ccccc2o1	i	5µM	?	i	6.3µM	i
O=C(/C(=C/c1ccc(Cl)cc1)c1nc2ccccc2[nH]1)c1cccs1	i	3.2µM	7.3µM	i	?	i
COc1cc(OC)cc(-c2noc(-c3csc([C@@H]4C[C@H](O)[C@@H](CO)O4)n3)n2)c1	nt	nt	nt	10µM	nt	nt
CCOc1cc(NC(=S)NCC2CCCO2)c(OCC)cc1NC(=O)c1cccc(C)c1 (centres undefined)	i	4.5µM	?	i	11µM	i
CCCCc1cc(C)c(S(=O)(=O)c2ccccc2C)c(=O)[nH]1	i	i	?	i	i	i
SMILES	Giardia killer	RORg inh	ELG1 repair inh	BRCA1 expr up	Gal4-VP16 FLuc	p53 reactivation
CCOC(=O)c1ccc(-n2c(-c3ccc(C)cc3)c(C)n3c4c(=O)n(C)c(=O)n(C)c4nc23)cc1	nt	nt	nt	i	nt	nt
O=C(/C=C/c1ccccc1)N1CCN(S(=O)(=O)c2ccc(F)cc2)CC1	i	i	i	i	i	i
CCN(CC)CCn1c(NCc2ccc(OC)cc2)nc2ccccc21	i	i	nt	i	i	nt
Cc1ccc(O)c(/C=N/NC(=O)Cc2ccc(Cl)cc2)c1	i	0.631µM	?	i	0.631µM	nt
CCc1ccc(NC(=O)c2ccc(C3SCC(=O)N3CCc3ccccc3)cc2)cc1 (centres undefined)	i	i	10µM	i	i	i
COCCNc1nc(NCc2cnc(C)cn2)c2sccc2n1	nt	nt	nt	i	nt	nt
O=[N+]([O-])c1cccnc1NCCNc1ncc(C(F)(F)F)cc1Cl	i	i	?	2.5µM	i	i
FC(F)(F)c1ccc(CN2C[C@@H]3C(c4ccc(C(F)(F)F)cc4)C4(c5ccccc5)CC3(C4)[C@H]2c2ccccc2)cc1 (some centres undefined)	nt	i	nt	nt	i	nt
C#CCOc1c(Cl)cc(/C=N/NC(N)=S)cc1OCC	i	14µM	?	i	?	?
CC(C)(C)S(=O)(=O)/C(C#N)=N/Nc1ccc(S(C)(=O)=O)cc1	i	i	i	i	i	i
c1ccc(CCNc2ncnc3nc[nH]c23)cc1	i	i	?	i	?	?
O=C1N[C@H](Cc2ccccc2)COC(=O)[C@H](Cc2ccc(F)cc2)C/C=C\C[C@@H]1CC(=O)N(CCO)Cc1ccccc1	i	nt	?	i	nt	i
COC(=O)/C=C1/N/C(=N\c2nc(C)cc(C)n2)N(c2ccccc2)C1=O	i	i	i	i	i	i
COc1cc2nc(NC(=O)c3ccc(Cl)cc3)sc(=O)c2cc1OC	i	i	?	i	i	i
Cc1cc(C)n(-c2nc3sc4c(c3c(=O)[nH]2)CCCC4)n1	nt	0.708µM	i	nt	1.41µM	i
COc1ccc(C)cc1N(C(=O)c1ccc(C#N)cc1)C1=NC(C)(C)CS1	i	i	i	i	i	i
COc1ccc(Br)cc1C1CC(=O)N2CN(C)CSC2=C1C#N (centres undefined)	i	16µM	i	i	i	i
CC(C)(C)c1ccc(OCCC(=O)NC2=NCCS2)cc1	i	3.5µM	i	i	8.9µM	i
COc1ccc2[nH]cc(C(=O)CCl)c2c1	i	7.94µM	?	i	6.31µM	i
COc1ccc(S(=O)(=O)Nc2cc(Sc3ncn[nH]3)c(O)c3ccccc23)cc1	i	5µM	23µM	i	7.1µM	i
CCNc1ncc2nc(-c3ccc(OC)cc3)c(=O)n(Cc3ccc(F)cc3)c2n1	nt	i	nt	nt	i	nt
COc1ccc(CNC(=O)Nc2ccc(C)cc2C)cc1	i	i	?	i	?	i
C/C(=N/NC(=O)c1ccco1)c1ccc(Br)s1	i	13µM	?	i	?	i
CC(=O)N1CCC(C(=O)NC2CCCc3c2cnn3-c2cc(F)cc(F)c2)CC1 (centres undefined)	i	i	i	i	i	i
C=CCn1cnc2c(c1=O)c1nc3ccccc3nc1n2/N=C/c1cccc(OC)c1OC	i	i[10 µM]	3.3µM	i	i	i

Screening results from PubChem.
